The text below walks through data of the supplement of paper PMC10338343.

± gives the standard deviation.

The first test has as its system MILI (PIWIL2) piRISC loaded with L1MC piRNA (26 nt). The test can be described thus: pre-steady-state target cleavage rate (min^-1); guide: L1MC piRNA 5'p-UAACUAAAUACUAUGCAAGCUGUAGG; MIWI and MILI are mouse PIWI proteins and EfPiwi is from a freshwater sponge; tags in brackets are library labels; higher = faster piRNA-guided slicing of the target. Conditions: auxiliary factor: 500 nM mouse GTSF1. The procedure: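 Cleave-'n-Seq: a library of target RNAs (target site embedded in constant flanks, ACAGCATTCCGCGTTAGTGATATCCG... 5' flank; DNA-blocked outside the site) at 0.1 nM was incubated with 1 nM active mouse MILI or MIWI piRISC (synthetic 5'-monophosphorylated piRNA guide) with or without 500 nM mouse GTSF1 at 33 °C for 1 min to 16 h. Uncleaved targets were sequenced and normalised to non-target controls, and the pooled three trials were fitted to a burst-and-steady-state model to give the pre-steady-state cleavage rate (min^-1; k3 is constrained to at most 1e-4). Sequence is the target site only; target names encode pairing extent (gX:gY) and contiguous / 1-mismatch / 2-mismatch / bulge geometry. Fits with R² ≤ 0 are excluded.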
Turning to UCCUGGAUCAGCUUGGUAAGUAUUUAGUUA, the “pre-steady-state target cleavage rate” value worked out at 0.0316 ± 0.0076.

Turning to UCCUGGAUGUGCUUGCAUCGUAUUUAGUUA, the “pre-steady-state target cleavage rate” value stood at 0.0778 ± 0.017. On the same count and under the same terms, as for UCCUGGAUGUCGAUGCAUAGUUUUUAGUAA, the figure is 0.0058 ± 0.0029; as for UCCUGGAUCUGCAUGCAUAGUAUUUAGUUA, 0.209 ± 0.015. For UCCUCCUACAGCUUGCAAUCUAUUUAGUAA, the “pre-steady-state target cleavage rate” value was 0.0401 ± 0.0094.

Regarding UCCUGGUACAGCUUGCUAGUAUUUAGUUA, the “pre-steady-state target cleavage rate” value worked out at 0.0128 ± 0.0057. For the sequence UCCUGGUACACCUUGCAUAGUUUUUAGUUA, the “pre-steady-state target cleavage rate” value turned out to be 0.0288 ± 0.011. The same measure, in the same setting: the value for UCCUGGAUGAGCUUGCAAGUAUUUAGUUA was 0.0177 ± 0.0056; that for UCCUGGAUCAGGUUGCAUACUAUUUAGUUA was 0.0436 ± 0.0082; that for UCCUGCUACAGCUUGCAUAGUAUUUAGUGA was 0.193 ± 0.033. Still for that read-out and setting: the value for UCCUGCUACAGCUUCGAUAGUAUUUAGUAA was 0.199 ± 0.03. As to UCCUGCUACAGCUUGCUUAGUAUUUAGUUA, the “pre-steady-state target cleavage rate” value stood at 0.248 ± 0.013.

For UCCUGGAUCAGGAUGCAUAGUAUUUAGUAA, the “pre-steady-state target cleavage rate” value was 0.128 ± 0.012. The same measure, in the same setting: the value for UCCUGGAACAGCAACCAUAGUAUUUAGUUA was 0.152 ± 0.018; that for UCCUCCUACAGCAUGCAUAGUAUUUUGUUA was 0.143 ± 0.02; that for UCCUGGUACAGCUUGCUUAGUAUUUACAAA was 0.0242 ± 0.009. Same read-out and setting: the value for UCCUGGAUGUCCUUGCAUAGUAUUAACUUA was 0.0115 ± 0.0049; that for UCCUGGAUCAGCUUGCAUAGUAUAUAGUUA was 0.268 ± 0.017. As for UCCUGCUACAGCUAGCAUAGAAUUUAGUUA, the “pre-steady-state target cleavage rate” value turned out to be 0.0821 ± 0.018. As to UCCUGGAUGAGCUUACAUAGUAUUUAGUUA, the “pre-steady-state target cleavage rate” value stood at 0.153 ± 0.019. In the case of UCCUGGAUGUCCUUGCAAAGUAAUUAGUUA, the “pre-steady-state target cleavage rate” value worked out at 0.018 ± 0.0064. Turning to UCCUGGAUGUCCUUGCAUAGUAUUUUCUAA, the “pre-steady-state target cleavage rate” value was determined as 0.0134 ± 0.0068. Turning to UCCUGGAUGUGCUAUGCAUAGUAUUUAGUUA, the “pre-steady-state target cleavage rate” value worked out at 0.141 ± 0.018.

Staying with this test, now noted: auxiliary factor: none (no GTSF1).
Regarding UCCUGGAUCAGCUUGGUAAGUAUUUAGUUA, the “pre-steady-state target cleavage rate” value amounted to 0.00588 ± 0.0023.

As to UCCUGGAUGUGCUUGCAUCGUAUUUAGUUA, the “pre-steady-state target cleavage rate” value worked out at 0.0103 ± 0.0028. UCCUGGAUCUGCAUGCAUAGUAUUUAGUUA: the “pre-steady-state target cleavage rate” value came to 0.00837 ± 0.0023.

Turning to UCCUGGUACAGCUUGCUAGUAUUUAGUUA, the “pre-steady-state target cleavage rate” value came to 0.00634 ± 0.002. For the sequence UCCUGGUACACCUUGCAUAGUUUUUAGUUA, the “pre-steady-state target cleavage rate” value stood at 0.00381 ± 0.0034. For the sequence UCCUGGAUGAGCUUGCAAGUAUUUAGUUA, the “pre-steady-state target cleavage rate” value is 0.00379 ± 0.0026. Consider UCCUGGAUCAGGUUGCAUACUAUUUAGUUA, for which the “pre-steady-state target cleavage rate” value was found to be 0.00331 ± 0.0025. Take UCCUGCUACAGCUUGCAUAGUAUUUAGUGA: the “pre-steady-state target cleavage rate” value was 0.00299 ± 0.0027. UCCUGCUACAGCUUCGAUAGUAUUUAGUAA: the “pre-steady-state target cleavage rate” value stood at 0.00274 ± 0.0022. Still for that read-out and setting: as for UCCUGCUACAGCUUGCUUAGUAUUUAGUUA, the figure is 0.00684 ± 0.0021. As for UCCUGGAUCAGGAUGCAUAGUAUUUAGUAA, the “pre-steady-state target cleavage rate” value was determined as 0.00364 ± 0.002.

As to UCCUGGAACAGCAACCAUAGUAUUUAGUUA, the “pre-steady-state target cleavage rate” value was determined as 0.00431 ± 0.0018. On the same count and under the same terms, the value for UCCUCCUACAGCAUGCAUAGUAUUUUGUUA was 0.00296 ± 0.0027. In the case of UCCUGGAUCAGCUUGCAUAGUAUAUAGUUA, the “pre-steady-state target cleavage rate” value turned out to be 0.00895 ± 0.0025. Consider UCCUGGAUGAGCUUACAUAGUAUUUAGUUA, for which the “pre-steady-state target cleavage rate” value worked out at 0.00591 ± 0.0023. Turning to UCCUGGAUGUCGAUGCAUUGUAAUUAGUUA, the “pre-steady-state target cleavage rate” value is below 0.0001. Take UCCUGGAUGUCCUUGCAAAGUAAUUAGUUA: the “pre-steady-state target cleavage rate” value came to 0.00522 ± 0.0014. For UCCUGGAUGUGCUAUGCAUAGUAUUUAGUUA, the “pre-steady-state target cleavage rate” value is 0.0069 ± 0.0024.
